Potency and activity change, negative = inhibition data for 101 molecules are collected here from PubChem BioAssay AID893 (National Center for Advancing Translational Sciences (NCATS), 2007).

Values joined by “and” are separate entries in the source; they are usually repeats but may differ in a detail not shown here. Identical values can stand only once. The campaign covered roughly 75,000 compounds. About 5,700 (7.6%) were called active. Where a call stands in place of a potency, no number is given. Another 7% or so got no clear call; they are omitted. Calls follow the shape of the dose curve; as a rule, active = well fitted inhibition curve with a large enough effect; inconclusive = small, poorly fitted or top-dose-only effect; inactive = no such curve, though single readings can be large or run the other way. Only a selection was taken, and actives are over-represented in it overall.
Potency is read from the fitted curve at half-maximal effect.

The assay has as its target 3-hydroxyacyl-CoA dehydrogenase type-2 (Homo sapiens) (UniProt Q99714). Nature of the assay: qHTS Assay for Inhibitors of HSD17B4, hydroxysteroid (17-beta) dehydrogenase 4.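 Also: the protocol describes HADH2 (HSD17B10) and not the HSD17B4 of the title; nearly all actives have a fitted effect of over 70% in size.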 The conditions noted are these: recombinant HSD17B10, NADH fluorescence kinetic; series mostly up to 57.1 µM. An outline of the steps:
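Activity followed as NADH fluorescence increase (ex 360, em 450 nm) every 30 seconds for 4 min, using final 90 uM beta-hydroxybutyryl CoA and 1 mM NAD+. Recombinant His-tagged enzyme, 20 nM, pH 9.0 Tris buffer, 15 min compound preincubation.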
On to `CC(C)N(CCNC(=O)c1ccc(-n2c(=O)c(=O)[nH]c3ccccc32)cc1)C(C)C`, for which the Potency result was “inactive”.

As for `COc1cc(-c2nnc(Cn3cc(C(F)(F)F)ccc3=O)o2)cc(OC)c1OC`, the Potency entry was “inactive”.

For `CCC1(C)Cc2c(sc3nc4n(c(=O)c23)CCCS4)CO1` (stereo unspecified), the Potency was 31.6 µM (active).

In the case of `COc1ccc(-n2c(SC)nc(O)cc2=O)cc1`, the Potency result is “inactive”.

Regarding `COC(=O)c1cccc(NC(=O)CSc2nc(C)cc(=O)[nH]2)c1`, the Potency result was “inactive”.

Regarding `CCOC(=O)c1ccc(N2C(=O)CC(Sc3nc(O)c(CC)c(=O)[nH]3)C2=O)cc1` (stereo unspecified), the Potency result is “inactive”.

Take `Cc1ccc(Cn2ccc(NC(=O)c3cc(C(C)C)on3)n2)cc1`: the Potency result is “inactive”.

For `Cc1nnc(NC(=O)CCC(=O)N2CCC(C)CC2)s1`, the Potency result is “inactive”.

Consider `Cn1cc(-c2nc3cnc(N4CCNCC4)nc3n(CCC#N)c2=O)c2ccccc21`, for which the Potency entry was “inactive”.

As for `CC(C)(C)c1nc(NCC2CCCO2)c2nnn(Cc3ccccc3)c2n1` (stereo unspecified), the Potency entry was “inactive”.

Take `O=C(C1CCN(S(=O)(=O)Cc2ccccc2)CC1)N1CCCc2ccccc21`: the Potency result is “inactive”.

As for `O=C(C1CCCO1)N1CCC(c2nc3ccccc3[nH]2)CC1` (stereo unspecified), the Potency entry was “inactive”.

For the molecule `Cc1ccc(C(=O)Nc2nnc(-c3cccs3)s2)cc1C`, the Potency was 25.1 µM (active).

Consider `CC(=O)N1CCC(C(=O)Nc2nc(-c3ccccc3)ns2)CC1`, for which the Potency is 10 µM (active).

Take `CCOC(=O)c1c(C)[nH]c(C(=O)COc2ccc3c(c2)OCO3)c1C`: the Potency result was “inactive”.

Regarding `CCOCCCNC(=O)c1c[nH]c2cc(C)ccc2c1=O`, the Potency entry was “inactive”.

Turning to `Cc1noc(/C=C/N(C)C)c1S(=O)(=O)N1CCCC(C(=O)NCc2ccco2)C1` (stereo unspecified), the Potency entry was “inactive”.

Regarding `Oc1c(CN2CCOCC2)ccc(CN2CCOCC2)c1O`, the activity change, negative = inhibition was -11.5% [at 11.4 µM] (inactive).

In the case of `CCOC(=O)c1ccc2[nH]c(C)c(CN3CCN(C)CC3)c(=O)c2c1`, the Potency result was “inactive”.

Turning to `COCCCNC(=O)COc1cc(C)c(Cl)c(C)c1`, the Potency entry is “inactive”.

With `Nc1ncnc2c1ncn2C1CC(O)C(CO)O1` (stereo unspecified), the Potency entry is “inactive”.

Consider `Cc1ccn2cc(C(=O)NC3CCN(Cc4ccccc4)CC3)nc2c1`, for which the Potency is 31.6 µM (active).

As to `COC(=O)[C@@H]1C[C@@]2(O)[C@H](O)[C@H](O)[C@H](O)C[C@H]2N1CC1CCCCC1`, the Potency entry was “inactive”.

For `Cn1c(CN2CCOCC2)nc2cc(NC(=O)c3ccc(Cl)cc3)ccc21`, the Potency entry is “inactive”.

Consider `Cc1ccc(NC(=O)c2cccc(N(C)C)c2)cc1NC(=O)c1ccc(O)cc1`, for which the Potency is 31.6 µM (active).

As to `O=c1[nH][nH]c(=O)c2cc(N3CCCC3)ccc12`, the Potency is 31.6 µM (active).

With `CO[C@H]1COC(=O)C/C=C\[C@H](C)COC(=O)[C@@H](OCc2ccccc2)/C=C\[C@@H]1C`, the activity change, negative = inhibition was -3.84% [at 11.4 µM] (inactive).

Turning to `COCCNc1ncnc2ccc(-c3ccccc3CN(C)C)cc12`, the Potency result is “inactive”.

In the case of `COc1ccc(C(=O)Nc2ccc3c(c2)OCO3)cc1OC`, the Potency entry is “inactive”.

With `Cc1cc(C(=O)O)ccc1[N+](=O)[O-]`, the Potency entry was “inactive”.

With `Cc1occc1C(=O)Nc1nnc(-c2ccncc2)s1`, the Potency was 31.6 µM (active).

For `CCn1c(=N)n(CC(=O)c2cccc(OC)c2)c2ccccc21`, the Potency result was “inactive”.

In the case of `CN1CCc2c(sc3c2c(NCc2ccco2)nc2nnnn23)C1`, the Potency is 31.6 µM (active).

On to `COc1ccc(S(=O)(=O)N2CCC(C(=O)N3CCOCC3)CC2)cc1OC`, for which the Potency result is “inactive”.

Turning to `CCCCNC(=O)CSc1nccn1Cc1ccccc1`, the Potency result was “inactive”.

Consider `O=C(Nc1ccncc1)c1c(F)cccc1F`, for which the Potency result was “inactive”.

In the case of `CC1CCN(c2oc(-c3ccccc3F)nc2C#N)CC1`, the Potency is 31.6 µM (active).

In the case of `CCOC(=O)C1CCCN(C(=O)CN(c2ccc(OC)cc2)S(=O)(=O)c2c(C)noc2C)C1` (stereo unspecified), the Potency result was “inactive”.

On to `CN(C)CCCn1c2ccccc2c2cnccc21`, for which the activity change, negative = inhibition was 7.17% [at 11.4 µM] (inactive).

In the case of `CCC(=O)Nc1ccc2c(c1)nc(CCN1CCN(C)CC1)n2C`, the Potency entry is “inactive”.

For `FC(F)(F)c1ccc(CN2C[C@@H]3C(c4ccccc4)C4(c5ccccc5)CC3(C4)[C@H]2c2ccccc2)cc1` (stereo partly specified), the Potency entry was “inactive”.

For `O=c1cc(CO)oc(CN2CCC(Cc3ccccc3)CC2)c1O`, the Potency entry was “inactive”.

With `c1cc(-n2cnnn2)ccc1NC1=NCCC1`, the Potency entry is “inactive”.

Consider `COCCn1c(C)cc(C(=O)CSc2ncnc3sc4c(c23)CCC4)c1C`, for which the Potency result was “inactive”.

Take `CCCCC/C=C/C=C/C=O`: the Potency entry is “inactive”.

On to `CO[C@@H]1COC(=O)C/C=C\[C@H](C)[C@@H](NS(=O)(=O)c2ccc(C)cc2)COC(=O)C/C=C\[C@@H]1C`, for which the activity change, negative = inhibition is 2.45% [at 11.4 µM] (inactive) and 8.54% [at 11.4 µM] (inactive).

Regarding `O=C(O)[C@H](CCc1ccccn1)c1ccccc1`, the activity change, negative = inhibition is 1.79% [at 11.4 µM] (inactive).

Turning to `COc1ccccc1Nc1ncc(C(C)=O)c(C)n1`, the Potency result was “inactive”.

On to `CC(=O)Oc1c2c(c3c(c1CC=C(C)C)O[C@@]14C(=CC5CC1C(C)(C)OC4(C/C=C(\C)C(=O)O)C5=O)C3=O)OC(C)(CCC=C(C)C)C=C2` (stereo partly specified), for which the Potency is 20 µM (active).

For the molecule `Cc1ccc(C)c(NS(=O)(=O)c2cc(Br)cnc2N)c1`, the Potency result is “inactive”.

Turning to `CC(C)CCn1c(CN(C)Cc2ccccc2)nc2c1c(=O)n(C)c(=O)n2C`, the Potency result was “inactive”.

Regarding `Cn1cccc1C(=O)NC(=O)COC(=O)Cc1coc2ccc3ccccc3c12`, the Potency is 31.6 µM (active).

In the case of `O=C(NCc1ccccc1)[C@H]1C[C@@H]1[C@H](NP(=O)(c1ccccc1)c1ccccc1)c1ccccc1`, the Potency result is “inactive”.

Turning to `CO[C@H]1COC(=O)[C@@H](OCc2ccccc2)/C=C\[C@H](C)[C@@H](OC)COC(=O)[C@H](OCc2ccccc2)/C=C\[C@@H]1C`, the activity change, negative = inhibition is -0.999% [at 11.4 µM] (inactive).

With `O=C(Nc1cccnc1)c1ccc2c(c1)OCO2`, the Potency entry is “inactive”.

`COC(=O)CCCCCN1C(=O)NC(c2ccc(-c3ccccc3)cc2)C(C(=O)OCc2ccccc2)=C1C` (stereo unspecified): the Potency entry is “inactive”.

Regarding `O=C(O)C1CCN(S(=O)(=O)N2CCOCC2)CC1`, the Potency entry is “inactive”.

With `Cn1cc(-c2nc3cncnc3n(-c3ccccc3)c2=O)c2ccccc21`, the Potency entry is “inactive”.

Consider `CC(=O)Nc1ccc(S(=O)(=O)NCCc2ccccc2)cc1`, for which the Potency result is “inactive”.

In the case of `Cn1c(CNC(=O)C(C)(C)C)nc2ccccc21`, the Potency result is “inactive”.

As for `Cc1c(CN2CCC(C)CC2)c(=O)n(-c2ccccc2)n1C`, the Potency entry was “inactive”.

For the molecule `COc1cc2c(cc1NC(=O)CN1CCN(S(=O)(=O)c3ccc(F)cc3)CC1)oc1ccccc12`, the Potency is 3.16 µM (active).

Regarding `COCCNC(=O)COc1ccc(C)c(C)c1`, the Potency entry is “inactive”.

For the molecule `Cc1cc(NS(=O)(=O)c2ccccc2)no1`, the Potency entry was “inactive”.

In the case of `CC(C)c1cc(CN(C)C)c(O)c(C(C)(C)C)c1`, the activity change, negative = inhibition is 5.05% [at 11.4 µM] (inactive).

In the case of `NC1(C(=O)OCc2ccccc2)CCCC1`, the activity change, negative = inhibition was -22.7% [at 11.4 µM] (inactive).

Consider `c1ccc(-n2ncc3c2ncn2c(CSc4nc5ccccc5s4)nnc32)cc1`, for which the Potency result is “inactive”.

As to `COC(=O)[C@@H]1C[C@@]2(O)[C@H](O)[C@H](O)[C@H](O)C[C@H]2N1Cc1ccc(C(C)(C)C)cc1`, the Potency entry was “inactive”.

Take `O=C(CC1NCCNC1=O)Nc1ccc(Oc2ccccc2)cc1` (stereo unspecified): the Potency result is “inactive”.

Take `O=C(COc1ccc2oc3c(c2c1)CCCC3)Nc1ccccn1`: the Potency result was “inactive”.

Take `CCCOC(=O)c1[nH]c2c(c1C)C(=O)CC(c1cc(OC)c(OC)c(OC)c1)C2` (stereo unspecified): the Potency entry was “inactive”.

Take `O=c1c(CCc2ccccc2)nc2cncnc2n1C1CC1`: the Potency result is “inactive”.

For the molecule `CN(C)CCOC(=O)C(c1ccccc1)C1(O)CCCC1` (stereo unspecified), the Potency result was “inactive”.

Regarding `COc1ncc2nc(-c3ccc(Cl)cc3)c(=O)n(-c3ccccc3)c2n1`, the Potency is 25.1 µM (active).

In the case of `O=c1ccn(Cc2ccccc2Cl)cc1`, the Potency result is “inactive”.

Consider `O=C(CN1CCN(S(=O)(=O)c2ccc(F)cc2)CC1)Nc1ccccc1F`, for which the Potency entry is “inactive”.

Take `CC1CC[C@@]23CCC4(C)[C@@]5(C)CCC6C(C)(C)C(O)CC[C@@]6(C)C5C=C[C@@]4(OC2=O)C3C1C` (stereo partly specified): the Potency result is “inactive”.

With `c1ccc(-n2ncc(-c3nn[nH]n3)n2)cc1`, the Potency was 31.6 µM (active).

On to `CC(=O)C1C(c2ccc(Cl)cc2)NC(=O)NC1(O)C(F)(F)F` (stereo unspecified), for which the Potency result was “inactive”.

Consider `Cc1ccccc1NC(=O)NCc1ccco1`, for which the Potency result was “inactive”.

As to `COc1ccc(C(=O)N2CCC3(CC2)CCN(c2ccccn2)CC3)cc1`, the Potency was 25.1 µM (active).

As for `Cc1nc2cnc(Nc3ccccc3)nc2n(C[C@H]2CCCO2)c1=O`, the Potency result is “inactive”.

Take `CCN(CC)S(=O)(=O)c1cc(C(=O)Nc2ccccn2)ccc1C`: the Potency entry was “inactive”.

Turning to `COc1ccc(OC)c(S(=O)(=O)Nc2ccccc2F)c1`, the Potency result was “inactive”.

Consider `COc1ccc2[nH]cc(CCNc3cc(-c4ccccc4CN(C)C)ncn3)c2c1`, for which the Potency result was “inactive”.

For the molecule `O=C(Nc1ccc(Cl)cc1)c1ccsn1`, the Potency result was “inactive”.

With `Cn1c2c(c(=O)n(C)c1=O)C1c3ccccc3OCC1C(C)(C)O2` (stereo unspecified), the Potency result was “inactive”.

Consider `Cc1cccc(NC(=O)c2ccc3ccccc3n2)n1`, for which the Potency result was “inactive”.

Turning to `O=C(c1ccco1)N1CCC2(CC1)CCN(c1ncccn1)CC2`, the Potency was 31.6 µM (active).

With `O=C(O)CS(=O)c1ccc2c3c(cccc13)C(=O)c1ccccc1-2` (stereo unspecified), the activity change, negative = inhibition is -2.63% [at 11.4 µM] (inactive).

Regarding `CCN1CCCC1CNC(=O)Cn1cnc2ccc(S(=O)(=O)N3CCC(C)CC3)cc2c1=O` (stereo unspecified), the Potency entry is “inactive”.

In the case of `COc1ccc2[nH]cc(CCNc3nc(-c4cccc(NS(C)(=O)=O)c4)nc4ccccc34)c2c1`, the Potency entry is “inactive”.

Consider `CCOC(=O)N1CCN(C(=O)c2ccc3nc4cc(Cl)ccc4c(=O)n3c2)CC1`, for which the Potency was 1 µM (active).

Turning to `O=c1[nH]c(-c2ccccc2)c(-c2ccccc2)[nH]1`, the Potency is 31.6 µM (active).

On to `Nc1ncn(C2OC(CO)C(O)C2O)c(=O)n1` (stereo unspecified), for which the Potency entry is “inactive”.

With `CC1(C)CN=C(N2CCN(c3ncnc4sc5c(c34)CCCC5)CC2)S1`, the Potency result was “inactive”.

For `CCOc1nc(-c2ccc(OC)cc2)ccc1-c1noc(-c2cc(OC)c(OC)c(OC)c2)n1`, the Potency is 3.16 µM (active).

On to `COc1ccc(C2C(C(=O)Nc3ccccc3OC)=C(C)Nc3nnnn32)c(OC)c1` (stereo unspecified), for which the Potency result was “inactive”.

Turning to `COc1ccc(CCC(=O)c2c(O)cc(OC3OC(CO)C(O)C(O)C3O[C@@H]3OC(C)C(O)C(O)C3O)cc2O)cc1O` (stereo partly specified), the Potency entry was “inactive”.

With `CCOC(=O)CSC1=C(C#N)C(c2ccco2)C(C(=O)OCc2ccccc2)=C(C)N1` (stereo unspecified), the Potency result is “inactive”.

For the molecule `c1ccc(-c2cn3cccnc3n2)cc1`, the Potency was 25.1 µM (active).
